Compounds without any hit were thinned out: in the full panel of roughly 83,000, 20% have a hit.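 Negative percent growth values reflect cell death: -40 means 40% of the cells present at the start died, and -100 means all died.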 A number with no mark means an inactive call. The source made the active and inactive calls. The calls were made as follows: active = growth percent below 10; inactive = the rest.
Experiments:
Assay in all cases: NCI-60 one-dose screen, 48 h (100 = growth as untreated, 0 = no growth, -100 = all killed)
NCI-H460 lung = conditions: 10 µM unless noted
A549/ATCC NSCLC = conditions: 10 µM unless noted
786-0 renal = conditions: 10 µM unless noted
COLO 205 colon = conditions: 10 µM
K-562 leukemia = conditions: 10 µM unless noted
MALME-3M melanoma = conditions: 10 µM unless noted
RXF 393 renal = conditions: 10 µM unless noted
SF-295 CNS = conditions: 10 µM unless noted
UACC-257 melanoma = conditions: 10 µM unless noted
SK-MEL-5 melanoma = conditions: 10 µM unless noted
LOX IMVI melanoma = conditions: 10 µM unless noted
SK-MEL-2 melanoma = conditions: 10 µM unless noted
UO-31 renal = conditions: 10 µM unless noted
CAKI-1 renal = conditions: 10 µM unless noted
A498 renal = conditions: 10 µM unless noted
HL-60(TB) leukemia = conditions: 10 µM unless noted
MOLT-4 leukemia = conditions: 10 µM
OVCAR-4 ovarian = conditions: 10 µM unless noted
OVCAR-3 ovarian = conditions: 10 µM unless noted
SW-620 colon = conditions: 10 µM unless noted

| SMILES | growth (NCI-H460 lung) | growth (A549/ATCC NSCLC) | growth (786-0 renal) | growth (COLO 205 colon) | growth (K-562 leukemia) | growth (MALME-3M melanoma) | growth (RXF 393 renal) | growth (SF-295 CNS) | growth (UACC-257 melanoma) | growth (SK-MEL-5 melanoma) | growth (LOX IMVI melanoma) | growth (SK-MEL-2 melanoma) | growth (UO-31 renal) | growth (CAKI-1 renal) | growth (A498 renal) | growth (HL-60(TB) leukemia) | growth (MOLT-4 leukemia) | growth (OVCAR-4 ovarian) | growth (OVCAR-3 ovarian) | growth (SW-620 colon) |
| --- | --- | --- | --- | --- | --- | --- | --- | --- | --- | --- | --- | --- | --- | --- | --- | --- | --- | --- | --- | --- |
| CC(=O)[O][Hg][c]1nc2c(c(=O)n(C)c(=O)n2C)n1C | 98.8% | 102% | 102% | 113% | 60.3% | 49.8% | 97.6% | 98.9% | 98% | 90.8% | -28.5% (active) | 98.6% | 104% | 83.5% | 125% | 104% | 100% | 95.1% | 110% | 71.1% |
| C=CC(=O)NC(O)C(Cl)(Cl)Cl (configuration not stated) | 110% | 103% | 95.2% | 111% | 97.1% | 85.5% | 129% | 95.6% | 92.3% | 119% |  | 84.3% | 94.9% | 93.5% | 120% | 97.7% | 83.8% | 122% | 105% | 111% |
| CC(=O)Nc1ccc(C=C2C(=O)NC(=O)NC2=O)cc1 |  | 100% | 96.3% | 106% | 104% |  | 118% | 104% | 98.4% | 115% | 96.8% | 109% | 84.5% | 97.5% |  |  | 88% | 107% | 125% |  |
| COc1ccc(-c2ccc(OC)c(OC)c2OC)cc1 | 12% | 38.2% | 21.3% | -13.5% (active) | 10.1% | 33.2% | 11.2% | -9.72% (active) | 43.2% | 15.3% | 16.5% | 24% | 39.4% | 15.1% |  | -19.1% (active) | 22.7% | 70.6% | -25% (active) | 11.6% |
| COC(=O)C(=[N+]=[N-])C(=O)OC | 106% | 99.3% | 98.3% |  | 95.5% | 110% | 102% | 101% | 96.4% | 104% | 103% | 91.2% | 88.3% | 109% | 100% | 100% | 105% | 97.1% | 118% | 100% |
| COC(=O)C1CC2c3ccccc3C1c1ccccc12 (configuration not stated) | 104% | 98.2% | 104% | 99.8% | 102% | 90.6% | 94.6% | 87.3% | 97.8% | 94% | 94.7% | 103% | 83.6% | 76.5% | 98.4% | 108% | 97.3% | 106% | 115% | 106% |
| O=C(O)C1[O][Sb][O]C1C(=O)O (configuration not stated) | 108% | 103% | 102% | 109% | 89.1% | 86.8% | 116% | 123% | 98.2% | 86.9% | -57.9% (active) | 96.5% | 90.7% | 118% | 116% | 91.1% | 94.6% | 99.2% | 95.4% | 117% |
| O=C(NCc1ccc([N+](=O)[O-])cc1)Nc1ccc(S(=O)(=O)F)cc1 | 95.8% | 75% | 80.1% | 107% | 93% | 78.7% | 59.9% |  | 83% | 79.9% | 92.9% | 105% | 61.2% | 78% | 55.9% | 85.1% | 87.3% | 83.4% | 87% | 91.8% |
| c1ccc([As]=[As]c2ccccc2)cc1 (configuration not stated) | -45.2% (active) | -22.8% (active) | -90.4% (active) | -89.6% (active) | -60.2% (active) | -84.5% (active) | -80.3% (active) | 43.8% | -71.4% (active) | -70.5% (active) | -74.5% (active) |  | -96% (active) | -51.4% (active) | -48.5% (active) | -50.4% (active) | -49.1% (active) | 7.07% (active) | -93% (active) | -68.1% (active) |
| OB([O][Hg][c]1ccccc1)[O][Hg][c]1ccccc1 | -21.4% (active) | 24% | -76.6% (active) | -100% (active) | -32.5% (active) | -88.1% (active) | -94.3% (active) | -32.1% (active) | -98.3% (active) | -96.7% (active) | -29.2% (active) | -74.9% (active) | -94.1% (active) | -92.4% (active) | -31.2% (active) | -53.3% (active) | -38.8% (active) | 7.38% (active) | -89.6% (active) | -48.9% (active) |
| CCC(C)[C@H]1O[C@]2(C=C[C@@H]1C)C[C@@H]1C[C@@H](C/C=C(\C)[C@@H](OC3C[C@H](OC)C(O[C@H]4C[C@H](OC)[C@@H](O)[C@H](C)O4)[C@H](C)O3)[C@@H](C)/C=C/C=C3\CO[C@@H]4[C@H](O)C(C)=C[C@@H](C(=O)O1)[C@]34O)O2 (some centres not stated) | -34.5% (active) | 6.21% (active) | 0.269% (active) | -64.5% (active) |  |  |  | -41.9% (active) | -17.1% (active) | -79.2% (active) | -93.1% (active) | -57.2% (active) | 10.1% | 19.8% | -24.9% (active) | -26.2% (active) | -26.6% (active) | 16.4% | -72.3% (active) | -72% (active) |
| COc1ccc(/C=C(/C(=O)N2CCCC2)c2cc(OC)c(OC)c(OC)c2)cc1N | 13.5% | 41.1% | 24.5% | 5.31% (active) | 16.1% |  | 11.2% | 17.5% | 53.8% | 20% | 35.3% | 42.6% | 51.7% |  | -0.924% (active) | -11.9% (active) | 34.4% | 46.4% | 0.49% (active) | 25.6% |
| CC(=O)C1CCC2C3CC=C4CC(OC(=O)Cc5ccc(N(CCCl)CCCl)cc5)CCC4(C)C3CCC12C (configuration not stated) | 101% | 131% |  |  |  | 109% | 108% | 108% | 116% | 94.5% |  | 106% | 109% | 87.7% | 105% | 101% | 73% | 99.4% | 99.6% | 101% |
| Cc1cc(NC(=O)NCCOc2ccc(N3C(N)=NC(N)=NC3(C)C)cc2Cl)ccc1S(=O)(=O)F | 9.44% (active) | 9.6% (active) | 35.3% | 35.3% | 13% | 53.3% | 53.8% |  | 32.2% | 23.1% | 12.8% | 51.4% | 81.6% | 95.1% | 79.1% | 18.1% | 26.7% | 71.5% | 53.2% | 23.4% |
| C[CH2][Pb]([CH2]C)([CH2]C)[O]C(=O)COC | 3.94% (active) |  | -46.4% (active) | -7.82% (active) | 0.215% (active) | 10.6% | -8.73% (active) | -58.5% (active) |  | -74.9% (active) | -20.8% (active) | -38.7% (active) | -9.22% (active) | -10.3% (active) | -3.55% (active) | -50% (active) | -37.7% (active) | 9.63% (active) | -3.39% (active) | -28.3% (active) |
| CSc1ccccc1NP1(=O)OCC(C)([N+](=O)[O-])CO1 (configuration not stated) | 101% | 95.9% | 113% | 116% | 75.4% | 120% | 97.6% | 100% | 106% | 98.2% | 97.3% | 112% | 78.3% | 99.3% | 110% | 56.7% | 94.4% | 105% | 107% | 101% |
| Cc1cc(NC(=O)/C=C/c2ccc([N+](=O)[O-])cc2)ccc1S(=O)(=O)F | 103% | 98.8% | 89.1% | 102% | 94.7% | 103% | 119% |  | 97.4% | 100% | 102% | 107% | 71.8% | 114% | 98.7% | 98.5% | 89.5% | 103% | 122% | 110% |

Source: PubChem BioAssay (NCI)
